# Most compounds without a hit are left out; they make up all but 3.6% or so of the library.
# Pf apPOL block: Pf-apPOL DNA polymerase inhibition | Recombinant Pf-apPOL, molecular beacon fluorescence, 1.5 h | inhibition, % at 10 µM | actives 0.25% (n = 210,000) | AID 1794808
# mHTT CaM bind: mHTT-calmodulin interaction abrogation; AlphaScreen His-mHTT/GST-CaM binding, luminescence; actives 3.6% (n = 190,000); inhibition, % at 15 µM;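 also: 0% = both proteins with DMSO and 100% = one protein alone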
# * marks the source's active call; other numbers are inactive results; . = no result shown; ! = not confirmed by another sample. Rule as the data show it: active = inhibition above about 50%; inactive = the rest.
SMILES,Pf apPOL block,mHTT CaM bind
Cc1ccc(C)c(OCC(O)CN2C(C)CCCC2C)c1 (configuration not stated),-1,0
CSc1nnc2c(n1)OC(c1ccc(Br)cc1)N(C(C)=O)c1ccccc1-2 (configuration not stated),-6,75*
C[C@H]1[C@@H](N(C)CC2CCCCC2)CC[C@@]23CCCN2C(=O)CCC[C@@H]13,-5,-6
CN(C)c1cccc(C(=O)N2CCC(n3cnc4ccc(F)cc43)CC2)c1,-3,51*
CCOC(=O)C1CCN(S(=O)(=O)c2ccc3[nH]c4c(c3c2)CCCCC4)CC1,-5,71*
O=C(COc1cc(Cl)c(Cl)cc1Cl)Nc1cccnc1,-7,-4
CC(C)(C)c1ccc(-c2nc3cc(N)ccc3o2)cc1,-7,27
CCc1cc(-c2[nH]ncc2-c2ccccc2)c(O)cc1OC,-2,100*
CCOc1ccc(CC(=O)N2CCCC2c2cccc(F)c2)cc1 (configuration not stated),-2,1
CCC(=O)Nc1c2c(nn1-c1ccc([N+](=O)[O-])cc1)CSC2,-4,9
CCc1ccc2c(-c3cccc(Cl)c3)nc(=O)n(CC)c2n1,2,.
Cc1ccc(C2=C/C(=C\c3ccc([N+](=O)[O-])o3)C(=O)O2)c(C)c1,1,19
O=C(NCc1cccnc1)C1CCN(c2cnn(Cc3ccccc3)c(=O)c2)CC1,-2,-6
O=C(Nc1ccccc1)N1CCCCCC1c1cccs1 (configuration not stated),-1,-8
O=S(=O)(Cc1ccccc1)Nc1nc2ccccc2s1,3,0
CC1=NN(c2ccc(Cl)c(Cl)c2)C(=O)/C1=C/c1ccc(N(C)C)cc1,1,44
Cn1c(N2CCCC(C(=O)NC3CCCCCC3)C2)cc(=O)n(C)c1=O (configuration not stated),-3,-14
O=C(Nc1cc(Cl)cc(Cl)c1)c1ccc(F)c(S(=O)(=O)NCc2ccc(F)cc2)c1,39,53*
O=[N+]([O-])c1cc(CN2CCOCC2)c2cccnc2c1O,-60,100*
COc1cc(OC)c2c(-c3ccccc3)cc(=O)oc2c1C(CCN1CCCCC1)c1ccc(N(C)C)cc1 (configuration not stated),-9,100*
COc1ccc(-c2noc(-c3ccc(=O)n(CC(=O)NCc4ccco4)c3)n2)cc1,12,-7
Clc1ccc(Nc2nc(Oc3ccccc3)nc(N3CCOCC3)n2)cc1,-3,-2
Cc1ccc2c(c1)NC1(CCN(C(=O)c3ccccc3Br)CC1)c1cccn1-2,-5,89*
O=C(CN1C(=O)/C(=C/c2ccccc2F)Sc2ccccc21)N1CCCCC1,1,-4
CCOc1ccc(C2=C(CN(C)C)C(c3ccc(F)cc3)c3ccccc3O2)cc1 (configuration not stated),-3,91*
SMILES,Pf apPOL block,mHTT CaM bind
Oc1c(C(Nc2ccccn2)c2ccccc2F)ccc2cccnc12 (configuration not stated),-1,100*
O=C(/C=C1\Sc2ccccc2N(Cc2ccc(F)cc2)C1=O)NCCc1ccccc1,10,-16
Cc1ccc(CNS(=O)(=O)c2ccc3[nH]c4c(c3c2)CCCC4)o1,-4,50*
CSc1ccc(Cl)c(C(=O)Nc2cccn3c(C)nnc23)c1,4,9
CC1=NN(c2ccc(Br)cc2)C(=O)/C1=C/c1ccc(N(C)C)cc1,3,37
CCN1CCN(c2cc(-c3nc(-c4ccccc4)no3)c3ccccc3n2)CC1,-3,66*
Cc1ccc(OCC(O)CN2CCN(c3cccc(Cl)c3)CC2)cc1C (configuration not stated),4,37
CCOc1ccc(N=C2C(=O)N(CN3CCCCC3)c3ccccc32)cc1,12,65*
CC(C)C(=O)Nc1cccc(N2CCCN(Cc3ccc(C#N)cc3)C2=O)c1,-2,10
COCCCNC(=O)CC1CCN(S(=O)(=O)c2cccs2)CC1,1,-6
Clc1ccc(C2CC(c3ccc(Br)cc3)n3nnnc3N2)cc1 (configuration not stated),-9,43
COc1cc(-c2nc(C=Nc3cccc(C)n3)c(O)o2)cc(OC)c1OC,1,-1
N#CC1=C(N)OC2=C(C(=O)CC(c3ccccc3)C2)C1c1ccc(Cl)cc1 (configuration not stated),-8,-2
Cc1[nH]c2ccccc2c1-c1csc(-c2ccncc2)n1,0,70*!
N#CC1=C(S)NC(=O)C([n+]2ccccc2)C1c1ccc(F)c(Br)c1 (configuration not stated),-1,33
Cc1cc(NC(=O)NC2CCCCC2)no1,-1,-2
O=C1c2ccccc2C(=O)c2c1oc1c3c(ccc21)OCN(CCCn1ccnc1)C3,6,100*
COc1ccc(OC)c(Nc2ncc3c(n2)CCN(Cc2ccc4c(c2)OCCO4)C3)c1,4,9
CC(=O)c1ccc(S(=O)(=O)N(CCC#N)CCC#N)cc1,-4,-4
Cc1cccc(-c2noc(-c3ccc(N4CCN(C)CC4)nc3)n2)c1,1,25
Cc1ccc(N2NC(=O)/C(=C\c3ccc(C)c([N+](=O)[O-])c3)C2=O)cc1Cl,-8,62*
COc1ccc(C2C=C(c3cccs3)Nc3ncnn32)cc1OC (configuration not stated),-3,6
O=C(NC1CCCCC1)N1CCCCC1c1nncn1CC1CC1 (configuration not stated),-7,-6
COc1ccc2c(=O)c(-c3ccccc3)coc2c1,1,-4
COc1ccc(-c2[nH]ncc2Oc2ccc(Cl)cc2)c(O)c1,-4,66*
SMILES,Pf apPOL block,mHTT CaM bind
O=C(Nc1ccc2nn(-c3cccc(Cl)c3)nc2c1)c1ccco1,8,0
CCc1ccc(S(=O)(=O)N2CCN(c3ccc4nncn4n3)CC2)s1,-5,-9
COc1ccc(/C=C2/C(=O)N(c3ccc(Cl)c(Cl)c3)N=C2C)cc1Br,1,0
Cc1ccc(NC(=O)c2cccc3[nH]cc(CN4CCCC4)c23)cc1,-1,5
CC1CCCC1OCC(O)CN1C(C)(C)CCCC1(C)C (configuration not stated),-11,-1
COc1ccccc1-n1cc(-c2ccccc2)nc1SCC(=O)Nc1ccc(F)cc1,1,57*
O=C(Nc1ccc2nc(-c3ccccn3)c(-c3ccccn3)nc2c1)N1CCOCC1,-2,7
Cc1noc(C=Cc2sccc2C2OCCO2)c1[N+](=O)[O-],-12,.
COc1ccc(C(=O)N2N=C(c3ccc(Br)cc3)CC2(O)C(F)(F)F)cc1 (configuration not stated),2,24
c1ccc(CNCc2cnc[nH]2)cc1,-8,94*
CN(C)c1ccc2c(c1)OC(N)=C(C#N)C2c1ccc(F)c(Br)c1 (configuration not stated),-4,83*
Cc1ccc(C(=O)c2ccccc2)cc1[N+](=O)[O-],-9,-5
CCC(C)NC(=O)c1ccc(CS(=O)(=O)Cc2ccc(Cl)cc2)o1 (configuration not stated),-14,-13
CCCc1cc(C(=O)N2CCCC2c2cc(C)on2)no1 (configuration not stated),-3,-8
N#CC1=C(N)OC(C2CC2)=C(n2cnc([N+](=O)[O-])n2)C1c1ccccc1 (configuration not stated),-5,17
CC1=NN(C(=O)Cc2ccccc2)C(O)(c2ccc(Br)cc2)C1 (configuration not stated),-1,16

# Bioassay records (PubChem)
